Cruzain inh noDet – cruzain (T. cruzi) inhibition without detergent. purified cruzain, Z-FR-AMC fluorescence, no detergent. 200,000 tested, 2.3% active. Potency, µM, actives largely listed as inhibitors. AID 1476; further: nearly all actives have a fitted effect of over 40% in size
Target sequence (P25779 123-467 limits assumed): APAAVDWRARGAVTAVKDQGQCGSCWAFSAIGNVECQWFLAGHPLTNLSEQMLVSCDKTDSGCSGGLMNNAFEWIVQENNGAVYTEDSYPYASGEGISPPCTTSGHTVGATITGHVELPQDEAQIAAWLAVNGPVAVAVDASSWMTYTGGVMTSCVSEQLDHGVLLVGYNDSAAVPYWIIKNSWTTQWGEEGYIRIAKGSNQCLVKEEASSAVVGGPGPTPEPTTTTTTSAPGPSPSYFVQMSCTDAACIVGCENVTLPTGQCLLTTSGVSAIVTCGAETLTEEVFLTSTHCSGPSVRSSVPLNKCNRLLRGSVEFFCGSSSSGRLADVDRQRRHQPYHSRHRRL
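Detergent-free condition (0.00005% Triton X-100) in acetate buffer pH 5.5 with DTT. 1.5 nM enzyme and compound were pre-mixed 15 min, then 2 uM Z-FR-AMC substrate added; reaction progress from fluorescence change between first and third reads (60 s).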
NS1 inh – inhibitors of influenza NS1 protein function; Potency, µM (titrated, usually from 46.1 µM); 270,000 tested, 0.4% active; calls by dose curve; further: actives are rising curves; nearly all actives have a fitted effect of over 50% in size
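In this qHTS, NS1 from influenza A is expressed in budding yeast, where it slows growth. Cells are switched from glucose to 2% galactose medium (pH 6.0, -URA), treated with compound, and growth recovery is read at OD600.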
Cruzain inh Det – cruzain (T. cruzi) inhibition with detergent; purified cruzain, Z-FR-AMC fluorescence, 0.01% Triton; P25779; Potency, µM, actives largely listed as inhibitors; 200,000 tested, 0.43% active; AID 1478; further: nearly all actives have a fitted effect of over 40% in size
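Steps: dispense cruzain (1.5 nM final) in acetate buffer pH 5.5 with DTT and 0.01% Triton X-100; pin-transfer compounds; incubate 15 min RT; add Z-FR-AMC (2 uM final); read fluorescence every 30 s, using the 60 s intensity change.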
Numbers stand for hits; i = inactive; ? = inconclusive; nt = no result shown. The sample as a whole holds a higher share of hits than the screen did. Unless noted, the call rests on the fitted dose curve; in most records, active means well fitted curve in the direction sought with a large enough effect; inconclusive means small, poorly fitted or top-dose-only effect, or another doubt; inactive means no such curve, though single readings can be large; an effect the other way counts as inactive or inconclusive.

SMILES | Cruzain inh noDet | NS1 inh | Cruzain inh Det
COc1ccccc1-c1cc(C(=O)Nc2sc3c(c2C#N)CCC(C)C3)c2ccccc2n1 (stereo not given) | 3.2µM | i | i
COc1cccc(C(=O)CC2c3c(c(Br)c4c(c3OC)OCO4)CCN2C)c1 (stereo not given) | i | nt | i
O=c1c2[nH]c3ccc(F)cc3c2ncn1CCCN1CCOCC1 | i | i | i
CCCNc1ncnc2c1c(-c1ccccc1)cn2-c1ccccc1 | i | nt | i
COc1ccc(-c2nc(CNS(=O)(=O)c3cccc(F)c3)cs2)cc1 | i | nt | i
Cc1sc(NC(=O)c2cc(-c3ccc(Cl)cc3)nc3ccccc23)c(C(N)=O)c1C | 13µM | i | i
Cc1nnc(SCc2nc3ccccc3s2)n1N | nt | i | nt
Cc1ccc(C(=O)NN2C(=O)/C(=C/c3cccn3C)SC2=S)cc1 | ? | i | i
Cc1ccc2c(c1)N(CC(=O)NCCN1CCOCC1)C(=O)CO2 | nt | i | nt
COc1cccc(-c2nc(NCc3ccccc3OC)c3ccccc3n2)c1 | i | nt | i
COc1cc(C(CC(=O)Nc2cccc(C(C)=O)c2)N2Cc3ccccc3C2=O)cc(OC)c1OC (stereo not given) | ? | nt | i
Cc1ccc(C2CC(=O)Oc3cc(C)c(Cl)c(C)c32)cc1 (stereo not given) | i | nt | i
COc1ccc(C(=O)NCC(=O)OCC(=O)Nc2cc(OC)ccc2OC)cc1 | i | i | ?
COc1ccc(C)cc1S(=O)(=O)N(CC(=O)Nc1cccc([N+](=O)[O-])c1)c1ccc(C)c(C)c1 | 32µM | i | i
CN(C)c1ccc(-c2nnn(CC(=O)N3c4ccccc4CCc4ccccc43)n2)cc1 | 32µM | i | i
CC[C@@H]1Cn2c(c3nc(-c4cc(Cl)cc(Cl)c4Cl)nc-3n(C)c2=O)N1 | i | nt | i
CC1=Nc2cc(C(=O)N3CCCC3)ccc2Sc2c(C)ccc(C)c21 | nt | i | nt
NS(=O)(=O)c1cccc(NC(=O)c2cc(-c3cccs3)nc3ccccc23)c1 | nt | i | nt
Cc1cc(C)n(C(C)CC(=O)Nc2cccc(C#N)c2)n1 (stereo not given) | i | nt | i
Cc1ccc2c(Cl)cc(Cl)c(OCC(=O)Nc3cccc(S(N)(=O)=O)c3)c2n1 | i | i | i
CCC(C)NC(=O)c1ccc2c(c1)N=C(C)c1cc(C)ccc1S2 (stereo not given) | i | nt | i
COc1ccc(CNc2cc(-c3ccccc3C)ncn2)c(OC)c1 | i | nt | i
O=C(NCc1ccco1)c1ccc(Cn2c(=O)c3sccc3n(Cc3cccc(F)c3)c2=O)cc1 | 25µM | ? | i
CCCCCn1c(N)c(-c2nc3ccccc3o2)c2c([N+](=O)[O-])nn(C)c(=O)c21 | ? | i | i
Cc1ccc(/C([O-])=C(/C(=S)NCCN2CCOCC2)[n+]2ccccc2)cc1[N+](=O)[O-] | nt | i | nt
SMILES | Cruzain inh noDet | NS1 inh | Cruzain inh Det
CC(C)c1ccc(/C=C(/C#N)c2nnc(NC(=O)c3ccccc3)s2)cc1 | 13µM | i | i
Cc1ccc(-n2ncc3c(NCCC4=CCCCC4)ncnc32)cc1C | i | nt | i
COc1ccccc1/C=C\C=N\n1c(C2CCCCC2)n[nH]c1=S | 6.3µM | i | i
O=C(NCCCc1nc2ccccc2n1Cc1c(F)cccc1Cl)C1CCCCC1 | i | nt | i
CCCOc1ccc(-c2nc(SCC(=O)c3ccc(Cl)cc3)n[nH]2)cc1 | 10µM | nt | i
Cc1c(OCC(=O)NC(Cc2ccc(Cl)cc2)C(=O)O)ccc2c3c(c(=O)oc12)CCCC3 (stereo not given) | nt | i | nt
O=C(OCc1nc2scc(-c3ccccc3)c2c(=O)[nH]1)c1cc(Cl)ccc1[N+](=O)[O-] | 32µM | i | i
N#Cc1c(NCCN)nc(-c2ccco2)c2c1CCCC2 | 25µM | i | i
Cc1nc2ccn(Cc3ccco3)c(=O)c2cc1C(=O)NCc1ccc(Cl)cc1 | ? | nt | i
O=C(Nc1ccc2nc(SCC(=O)N3CCCc4ccccc43)sc2c1)c1cccc(Cl)c1 | 6.31µM | nt | i
COC(=O)[C@H](Cc1ccccc1)NC(=O)O[C@@H]1Cc2cc(OC)ccc2O[C@H]1c1cccc(OC)c1 | i | nt | i
Cc1ccc(-c2nc(S(=O)(=O)c3ccc(C)cc3)c(SCC(=O)c3ccccc3)o2)cc1 | 16µM | nt | i
COc1ccc(-c2cc(C(=O)Nc3sc4c(c3C#N)CCCC4)c3ccccc3n2)cc1 | 7.9µM | i | i
O=C(O)CSC1=NCCN1 | i | i | i

Screening results (PubChem BioAssay)
